Test results published in PubChem BioAssay (Tox21).
Where “and” joins values, the source holds several entries; their conditions need not be identical. Equal entries are not always repeated. Inconclusive results are not listed. Calls of active or inactive are those of the source. Calls follow the shape of the dose curve; as a rule, active = well fitted curve in the direction sought with a large enough effect in the repeat runs; inconclusive = weak or mixed curves; inactive = no such curve, though single readings can be large; an effect the other way counts as inactive or inconclusive.

How the values were obtained:
[1] = A CellTox Green Cytotoxicity Assay to monitor cytotoxicity in HEK293 cells - 40 hour (AID 1224871); also: nearly all actives have a fitted effect of over 45% in size; also: potency is read from the fitted curve at half-maximal effect
Method in brief: (§1)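 Nonlytic real-time cytotoxicity: HEK293 + CellTox Green reagent plated, 5 h preincubation, pintool compound addition (23 nL in DMSO), 37 C for 40 h, fluorescence measured at successive time points.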

[2] = qHTS RealTime-Glo MT Cell Viability Assay in HEK293 cells - 16 hour (AID 1224872); also: nearly all actives have a fitted effect of over 50% in size; also: potency is read from the fitted curve at half-maximal effect
Method in brief: (§2)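 Cells + reagent dispensed (600 cells/well, HEK293) → 5 h at 37 C/5% CO2 → 23 nL compound in DMSO pinned → 40 h at 37 C → luminescence read at 0, 8, 16, 24, 32, 40 h.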

[3] = qHTS RealTime-Glo MT Cell Viability Assay in HepG2 cells - 8 hour (AID 1224873); also: nearly all actives have a fitted effect of over 55% in size; also: potency is read from the fitted curve at half-maximal effect
Method in brief: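 HepG2 cells (600/well) mixed with RealTime-Glo MT reagent, settled 5 h at 37 C/5% CO2 before compound addition. Nonlytic NanoLuc luminescence from viable-cell prosubstrate reduction read repeatedly during 40 h treatment at 37 C.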

[4] = A CellTox Green Cytotoxicity Assay to monitor cytotoxicity in HEK293 cells - 24 hour (AID 1224875); also: series mostly up to about 77 µM; nearly all actives have a fitted effect of over 45% in size
Method in brief: as §1

[5] = qHTS RealTime-Glo MT Cell Viability Assay in HepG2 cells - 32 hour (AID 1224877); also: nearly all actives have a fitted effect of over 55% in size; also: potency is read from the fitted curve at half-maximal effect
Method in brief: (§3)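 Real-time, nonlytic viability: 600 HepG2 cells/well mixed with NanoLuc enzyme plus prosubstrate; 5 h settle, compound (DMSO) added by pintool; luminescence monitored over 40 h at 37 C.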

[6] = A CellTox Green Cytotoxicity Assay to monitor cytotoxicity in HepG2 cells - 24 hour (AID 1224878); also: nearly all actives have a fitted effect of over 45% in size; also: potency is read from the fitted curve at half-maximal effect
Method in brief: (§4)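 Read-out is fluorescence of a cyanine dye excluded from live cells that stains DNA of dead HepG2 cells, with signal proportional to cytotoxicity. Plates were read at 0, 8, 16, 24, 32 and 40 h after compound addition.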

[7] = A CellTox Green Cytotoxicity Assay to monitor cytotoxicity in HepG2 cells - 40 hour (AID 1224879); also: nearly all actives have a fitted effect of over 40% in size; also: potency is read from the fitted curve at half-maximal effect
Method in brief: as §4

[8] = qHTS RealTime-Glo MT Cell Viability Assay in HEK293 cells - 0 hour (AID 1224880); also: top concentration of the series differs between compounds; nearly all actives have a fitted effect of over 45% in size
Method in brief: (§5)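 Cells were seeded together with NanoLuc luciferase and a prosubstrate that viable cells reduce to a luciferase substrate. After a 5 h incubation at 37 C/5% CO2, compounds were added and luminescence was measured repeatedly during 40 h of treatment.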

[9] = A CellTox Green Cytotoxicity Assay to monitor cytotoxicity in HEK293 cells - 32 hour (AID 1224881); also: nearly all actives have a fitted effect of over 40% in size; also: potency is read from the fitted curve at half-maximal effect
Method in brief: as §1

[10] = A CellTox Green Cytotoxicity Assay to monitor cytotoxicity in HepG2 cells - 0 hour (AID 1224882); also: nearly all actives have a fitted effect of over 35% in size
Method in brief: as §4

[11] = A CellTox Green Cytotoxicity Assay to monitor cytotoxicity in HepG2 cells - 32 hour (AID 1224883); also: nearly all actives have a fitted effect of over 50% in size; also: potency is read from the fitted curve at half-maximal effect
Method in brief: as §4

[12] = A CellTox Green Cytotoxicity Assay to monitor cytotoxicity in HEK293 cells - 8 hour (AID 1224884); also: nearly all actives have a fitted effect of over 35% in size; also: potency is read from the fitted curve at half-maximal effect
Method in brief: as §1

[13] = qHTS RealTime-Glo MT Cell Viability Assay in HepG2 cells - 16 hour (AID 1224885); also: nearly all actives have a fitted effect of over 50% in size; also: potency is read from the fitted curve at half-maximal effect
Method in brief: as §3

[14] = qHTS RealTime-Glo MT Cell Viability Assay in HEK293 cells - 24 hour (AID 1224886); also: nearly all actives have a fitted effect of over 50% in size; also: potency is read from the fitted curve at half-maximal effect
Method in brief: as §2

[15] = A CellTox Green Cytotoxicity Assay to monitor cytotoxicity in HEK293 cells - 16 hour (AID 1224888); also: nearly all actives have a fitted effect of over 35% in size; also: potency is read from the fitted curve at half-maximal effect
Method in brief: as §1

[16] = qHTS RealTime-Glo MT Cell Viability Assay in HepG2 cells - 0 hour (AID 1224889); also: nearly all actives have a fitted effect of over 50% in size; also: potency is read from the fitted curve at half-maximal effect
Method in brief: as §3

[17] = A CellTox Green Cytotoxicity Assay to monitor cytotoxicity in HepG2 cells - 8 hour (AID 1224890); also: nearly all actives have a fitted effect of over 45% in size; also: potency is read from the fitted curve at half-maximal effect
Method in brief: as §4

[18] = qHTS RealTime-Glo MT Cell Viability Assay in HEK293 cells - 8 hour (AID 1224887); also: nearly all actives have a fitted effect of over 50% in size; also: potency is read from the fitted curve at half-maximal effect
Method in brief: as §5

[19] = A CellTox Green Cytotoxicity Assay to monitor cytotoxicity in HepG2 cells - 16 hour (AID 1224876); also: nearly all actives have a fitted effect of over 45% in size; also: potency is read from the fitted curve at half-maximal effect
Method in brief: as §4

[20] = qHTS RealTime-Glo MT Cell Viability Assay in HEK293 cells - 40 hour (AID 1224874); details: RealTime-Glo luminescence; max response: stronger effect = lower value; also: nearly all actives have a fitted effect of over 50% in size; also: potency is read from the fitted curve at half-maximal effect
Method in brief: as §5
% is scaled to controls: 0 for no effect and ±100 for the full control effect.

COCCOCCO
inactive: Potency [1] | Potency [2] | Potency [3] | Potency [4] | Potency [5] | Potency [6] | Potency [7] | Potency [8] | Potency [9] | Potency [10] | Potency [11] | Potency [12] | Potency [13] | Potency [14] | Potency [15] | Potency [16] | Potency [17]

C=CC(=O)OC
inactive: Potency [1] | Potency [2] | Potency [3] | Potency [4] | Potency [5] | Potency [6] | Potency [7] | Potency [8] | Potency [9] | Potency [10] | Potency [11] | Potency [12] | Potency [13] | Potency [14] | Potency [18] | Potency [15] | Potency [16] | Potency [17]

CCOP(=S)(OCC)SCn1nnc2ccccc2c1=O
active: Potency [2] 21.9 µM | Potency [14] 21.9 µM | Potency [16] 24.5 µM
inactive: Potency [1] | Potency [4] | Potency [19] | Potency [5] | Potency [6] | Potency [7] | Potency [9] | Potency [11] | Potency [12] | Potency [15] | Potency [17]

IC(I)=C(I)I
active: Potency [1] 54.9 µM | Potency [2] 9.77 µM | Potency [3] 1.55 µM | Potency [19] 24.5 µM | Potency [5] 0.436 µM | Potency [6] 19.5 µM | Potency [7] 12.3 µM | Potency [9] 54.9 µM | Potency [11] 13.8 µM | Potency [12] 54.9 µM | Potency [13] 0.776 µM | Potency [14] 6.92 µM | Potency [18] 17.4 µM | Potency [15] 54.9 µM | Potency [17] 38.9 µM
inactive: Potency [10]

CCCCOC(=O)c1ccccc1C(=O)OCc1ccccc1
inactive: Potency [1] | Potency [3] | Potency [4] | Potency [19] | Potency [5] | Potency [6] | Potency [7] | Potency [8] | Potency [9] | Potency [10] | Potency [11] | Potency [12] | Potency [13] | Potency [15] | Potency [16] | Potency [17]

CCOC(=O)[C@]1(c2ccccc2)Oc2ccccc2[C@@H]1N
inactive: Potency [1] | Potency [3] | Potency [4] | Potency [19] | Potency [5] | Potency [6] | Potency [7] | Potency [8] | Potency [9] | Potency [10] | Potency [11] | Potency [12] | Potency [13] | Potency [18] | Potency [15] | Potency [16] | Potency [17]

O=[N+]([O-])c1ccccc1CCl
inactive: Potency [1] | Potency [2] | Potency [3] | Potency [4] | Potency [5] | Potency [6] | Potency [8] | Potency [9] | Potency [10] | Potency [11] | Potency [12] | Potency [14] | Potency [18] | Potency [15] | Potency [16]

CCC(C)(NC(=O)c1cc(Cl)c(C)c(Cl)c1)C(=O)CCl (stereo not drawn)
inactive: Potency [10] | Potency [15] | Potency [16] | Potency [17]
active: Potency [1] 43.9 µM | Potency [2] 27.7 µM | Potency [20] 13.9 µM | Potency [5] 49.3 µM | Potency [7] 49.3 µM | Potency [9] 43.9 µM | Potency [11] 49.3 µM | Potency [14] 24.7 µM | Potency [18] 27.7 µM

Brc1ccc(Oc2ccccc2)cc1
inactive: Potency [2] | Potency [3] | Potency [5] | Potency [6] | Potency [7] | Potency [8] | Potency [10] | Potency [11] | Potency [13] | Potency [14] | Potency [18] | Potency [15] | Potency [16] | Potency [17]
active: Potency [1] 44.7 µM and 21.9 µM | Potency [9] 50.2 µM and 21.9 µM

NC(=O)CI
active: Potency [5] 9.86 µM
inactive: Potency [2] | max response [20] 1.19% | Potency [10] | Potency [18]

O=[N+]([O-])c1cc(C(F)(F)F)cc([N+](=O)[O-])c1Cl
inactive: Potency [1] | Potency [3] | Potency [4] | Potency [5] | Potency [6] | Potency [8] | Potency [9] | Potency [10] | Potency [11] | Potency [12] | Potency [13] | Potency [15] | Potency [16] | Potency [17]

COC(=O)C(C)N(C(=O)Cc1ccccc1)c1c(C)cccc1C (stereo not drawn)
active: Potency [16] 21.9 µM
inactive: Potency [1] | Potency [3] | Potency [4] | Potency [19] | Potency [5] | Potency [9] | Potency [10] | Potency [12] | Potency [13] | Potency [15] | Potency [17]

[O-][Cl+]O
inactive: Potency [2] | Potency [3] | Potency [4] | Potency [19] | Potency [5] | Potency [6] | Potency [8] | Potency [10] | Potency [11] | Potency [12] | Potency [14] | Potency [18] | Potency [15] | Potency [16] | Potency [17]
